From PubChem
An excerpt weighted towards active compounds, which were near 14% of everything screened.
USP10 block: inhibitors of human USP10 deubiquitinase; Q14694; purified USP10, Ub-rhodamine fluorescence, 60 min; inhibition, % at 20 µM; hit rate 1.1% among 47,000; AID 1645856
USP17 inh: inhibitors of human USP17 deubiquitinase; purified USP17, Ub-rhodamine cleavage fluorescence, 3 h; inhibition, % at 50 µM; hit rate 6.5% among 47,000; AID 1645855
Target sequence (A8MUK1 whole entry, looked up): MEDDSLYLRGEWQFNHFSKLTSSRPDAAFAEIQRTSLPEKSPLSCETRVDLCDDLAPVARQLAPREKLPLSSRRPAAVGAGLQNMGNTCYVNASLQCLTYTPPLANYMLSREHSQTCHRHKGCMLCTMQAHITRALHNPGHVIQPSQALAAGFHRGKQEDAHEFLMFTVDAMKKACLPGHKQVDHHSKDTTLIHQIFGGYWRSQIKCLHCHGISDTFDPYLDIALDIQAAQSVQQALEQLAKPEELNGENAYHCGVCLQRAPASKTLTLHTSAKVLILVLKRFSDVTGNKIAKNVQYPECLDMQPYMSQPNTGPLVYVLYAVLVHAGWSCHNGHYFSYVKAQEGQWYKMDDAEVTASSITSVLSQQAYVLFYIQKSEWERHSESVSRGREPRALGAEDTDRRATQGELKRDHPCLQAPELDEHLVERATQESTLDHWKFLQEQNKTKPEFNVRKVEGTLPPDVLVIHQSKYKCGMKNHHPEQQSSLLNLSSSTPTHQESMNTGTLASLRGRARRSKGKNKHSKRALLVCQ
USP28 inh: blocks human USP28 ubiquitin-rhodamine cleavage; hit rate 3% among 47,000; inhibition, % at 25 µM; Q96RU2; purified USP28, Ub-rhodamine cleavage fluorescence, 30 min
USP30 inh: blocks human USP30 ubiquitin-rhodamine cleavage | Q70CQ3 | purified USP30, Ub-rhodamine cleavage fluorescence | inhibition, % at 25 µM | hit rate 5.3% among 47,000
USP8 block: inhibitors of human USP8 deubiquitinase; P40818; purified USP8, Ub-rhodamine cleavage fluorescence, 30 min; inhibition, % at 20 µM; hit rate 4.2% among 47,000; AID 1645853
Starred values were filed as active, the others as inactive. Rule as the data show it: active = inhibition above about 30%; inactive = the rest.

Cn1c(=O)c2c(ncn2CC(=O)OCCCC(c2ccc(F)cc2)c2ccc(F)cc2)n(C)c1=O was read as USP10 block 6, USP17 inh -4, USP28 inh 12, USP30 inh 23 and USP8 block -11.
`Cc1cccc(-c2nnc(SCc3cn4cc(Cl)ccc4n3)n2Cc2ccco2)c1` gave USP10 block -10, USP17 inh -18, USP28 inh -68, USP30 inh -268 and USP8 block 1.
`Cc1ccc(C)c(Cn2nnc3c(=O)[nH]c(C4CCN(S(=O)(=O)c5ccc(S(=O)(=O)NC6CC6)cc5)CC4)nc32)c1` gave USP10 block 26, USP17 inh 30*, USP28 inh 42*, USP30 inh 52* and USP8 block -42.
Screening Cc1cn2nnc(C(=O)NC3CCc4ccccc43)c2c(=O)[nH]1 (centres undefined) returned USP10 block -7, USP17 inh 24, USP28 inh 9, USP30 inh -7 and USP8 block 64*.
For CCOc1cc(=O)n2c(c1C(=O)Nc1cccc(C#N)c1)CCCC2 the results were USP10 block 0, USP17 inh 3, USP28 inh 3, USP30 inh -2 and USP8 block -2.
For C[C@@H](NC(=O)c1ccc2c(c1)OCO2)c1nc2cc(-c3ccccc3F)ncn2n1 the results were USP10 block 1, USP17 inh 17, USP28 inh 14, USP30 inh 15 and USP8 block 2.
N#Cc1ccc(C(=O)Nc2cnc(N3CCCCC3)nc2)cc1 was read as USP10 block -3, USP17 inh -25, USP28 inh -3, USP30 inh -27 and USP8 block -56.
For CC(Cc1ccco1)NC(=O)c1cccc(NC(=O)c2nnc(C3CC3)s2)c1 (centres undefined) the results were USP10 block 3, USP17 inh 31*, USP28 inh 0, USP30 inh -3 and USP8 block 0.
`O=C(COc1ccc(F)cc1)Nc1noc(-c2ccccc2)n1` gave USP10 block 2, USP17 inh 63*, USP28 inh 44*, USP30 inh 74* and USP8 block 24.
Screening CC(=O)c1ccc(NC(=O)C(C)n2nc(-c3ccccc3)c3cc(Cl)ccc32)cc1 (centres undefined) returned USP10 block 0, USP17 inh -18, USP28 inh -19, USP30 inh -62 and USP8 block 0.
For Cc1nc(-c2ccc3c(c2)OCCCO3)cs1 the results were USP10 block 1, USP17 inh 6, USP28 inh 8, USP30 inh 10 and USP8 block 6.
COc1cc2cc(CN(Cc3cccnc3)C(=O)Nc3ccc(Cl)cc3)c(=O)[nH]c2cc1OC was read as USP10 block -3, USP17 inh 11, USP28 inh -13, USP30 inh 40* and USP8 block 2.
For CC(=O)c1ccc(NC(=O)COc2coc(CN3CCc4ccccc4C3)cc2=O)cc1 the results were USP10 block 4, USP17 inh 46*, USP28 inh -14, USP30 inh -78 and USP8 block 2.
Screening CCc1noc(-c2ccn3c(CC(=O)Nc4ccccc4C)nnc3c2)n1 returned USP10 block 18, USP17 inh 25, USP28 inh 1, USP30 inh 12 and USP8 block 76*.
For CC(C)(C)OC(=O)N1CCC[C@]2(CCC(=O)N2)[C@H]1c1ccc(F)cc1 the results were USP10 block 1, USP17 inh 12, USP28 inh 14, USP30 inh 31* and USP8 block 25.
`COCCn1c(C)cc(C(=O)c2sc(-c3c(N)n(C)c(=O)n(C)c3=O)nc2-c2ccccc2)c1C` gave USP10 block 1, USP17 inh 35*, USP28 inh 23, USP30 inh 27 and USP8 block 27.
Screening Cc1c(C#N)c2ccccc2n1CC(=O)NCc1ccc2c(c1)OCO2 returned USP10 block 25, USP17 inh 40*, USP28 inh 32*, USP30 inh 22 and USP8 block 60*.
COc1ccc(-c2ccc(SCC(=O)Nc3ccc(F)cc3)nn2)cc1OC was read as USP10 block 16, USP17 inh 17, USP28 inh -17, USP30 inh 21 and USP8 block 83*.
O=C(Cn1c(=O)n(-c2ccc(CC(=O)NC3CCCC3)cc2)c(=O)c2ccccc21)Nc1ccccc1[N+](=O)[O-] was read as USP10 block 44*, USP17 inh 21, USP28 inh 14, USP30 inh 16 and USP8 block 80*.
CC(C)=CCc1cccc2c(C3=C(O)C(=O)C(c4c[nH]c5c(CC=C(C)C)cccc45)=C(O)C3=O)c[nH]c12 was read as USP10 block 1, USP17 inh 72*, USP28 inh 52*, USP30 inh 43* and USP8 block 4.
Cc1ccc(-n2c(Cc3cccc4ccccc34)nnc2SCC(=O)NC2CCS(=O)(=O)C2)c(C)c1 (centres undefined) was read as USP10 block 0, USP17 inh 42*, USP28 inh 0, USP30 inh -1 and USP8 block 24.
For CC1(C2CCN(C(=O)CN3CCOCC3)CC2)CCCCN(CCc2ccccc2)C1=O (centres undefined) the results were USP10 block 0, USP17 inh -1, USP28 inh -1, USP30 inh 6 and USP8 block -1.
For Cc1cnc(NC(=O)Cn2cnc3ccccc3c2=O)s1 the results were USP10 block 2, USP17 inh 40*, USP28 inh -7, USP30 inh -2 and USP8 block -1.
COc1ccccc1-n1c(CNC(=O)c2ccc(S(=O)(=O)N3CCOCC3)cc2)nnc1SCc1ccc(Br)cc1 was read as USP10 block 8, USP17 inh 7, USP28 inh 18, USP30 inh 36* and USP8 block 9.
CCOc1ccccc1NC(=O)Cn1c(=O)n(CCCC(=O)N2CCc3ccccc3C2)c(=O)c2ccccc21 was read as USP10 block 19, USP17 inh 15, USP28 inh 24, USP30 inh 45* and USP8 block 7.
Screening O=C(COc1ccccc1O)N1CCN(C(=O)c2ccco2)CC1 returned USP10 block 2, USP17 inh 4, USP28 inh 4, USP30 inh 13 and USP8 block 3.
For CC(=O)Nc1ccc(NC(=O)N[C@H]2C[C@H]3CN(C)c4ccccc4CN3C2)cc1 the results were USP10 block -2, USP17 inh -2, USP28 inh 31*, USP30 inh -31 and USP8 block 3.
Screening O=C(O)c1ccc(S(=O)(=O)C(F)(F)F)c([N+](=O)[O-])c1 returned USP10 block 7, USP17 inh -5, USP28 inh -19, USP30 inh -12 and USP8 block -110.
Screening O=[N+]([O-])c1ccc2[nH]cc(S(=O)(=O)Nc3ccc(F)cc3F)c2c1 returned USP10 block 5, USP17 inh 6, USP28 inh -2, USP30 inh 2 and USP8 block -54.
For CCN1CCc2c(sc(NC(=O)CSc3ccccc3)c2C(N)=O)C1 the results were USP10 block -11, USP17 inh -17, USP28 inh -14, USP30 inh -35 and USP8 block -6.
